Laboratory results from the supplement of paper PMC10849652.
Targets with a hit are over-represented here; the source holds about 7,900 in all. About 0.6% of all pairs of compound and target were hits. Unmarked numbers belong to inactive results.

These targets were tested with c1ccc([C@@H]2C[C@H]2NC2CCNCC2)cc1 (assay: log2 fold change, soluble protein after heating vs DMSO (PISA); higher = thermal stabilisation; K562 cells, 10 uM, 30 min; active = over 0.2 and 3.5 SD of the protein, either way, in both replicates (recomputed)).
How it was run: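 K562 cells at 2×10^6 cells/mL were given 10 μM compound for 30 min. Aliquots then went through 3 min of heating across 48°C-58°C, were pooled, and were extracted in PBS with 0.5% NP-40 at 4°C, and the supernatant after 21,000xg for 90 min was quantified by TMTpro 16plex LC-MS/MS with channel sums equalised. Thermal stability relative to control samples, from duplicates, is given as log2 fold change.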

Chain of UniProt Q99653 (Q99653 whole entry, looked up): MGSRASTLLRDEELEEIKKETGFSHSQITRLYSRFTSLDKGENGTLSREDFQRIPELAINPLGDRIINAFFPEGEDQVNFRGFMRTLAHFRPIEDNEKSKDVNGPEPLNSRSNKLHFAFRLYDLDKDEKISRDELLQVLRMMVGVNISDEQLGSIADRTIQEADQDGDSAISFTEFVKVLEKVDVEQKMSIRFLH
Chain of UniProt A5YKK6 (A5YKK6 whole entry, looked up): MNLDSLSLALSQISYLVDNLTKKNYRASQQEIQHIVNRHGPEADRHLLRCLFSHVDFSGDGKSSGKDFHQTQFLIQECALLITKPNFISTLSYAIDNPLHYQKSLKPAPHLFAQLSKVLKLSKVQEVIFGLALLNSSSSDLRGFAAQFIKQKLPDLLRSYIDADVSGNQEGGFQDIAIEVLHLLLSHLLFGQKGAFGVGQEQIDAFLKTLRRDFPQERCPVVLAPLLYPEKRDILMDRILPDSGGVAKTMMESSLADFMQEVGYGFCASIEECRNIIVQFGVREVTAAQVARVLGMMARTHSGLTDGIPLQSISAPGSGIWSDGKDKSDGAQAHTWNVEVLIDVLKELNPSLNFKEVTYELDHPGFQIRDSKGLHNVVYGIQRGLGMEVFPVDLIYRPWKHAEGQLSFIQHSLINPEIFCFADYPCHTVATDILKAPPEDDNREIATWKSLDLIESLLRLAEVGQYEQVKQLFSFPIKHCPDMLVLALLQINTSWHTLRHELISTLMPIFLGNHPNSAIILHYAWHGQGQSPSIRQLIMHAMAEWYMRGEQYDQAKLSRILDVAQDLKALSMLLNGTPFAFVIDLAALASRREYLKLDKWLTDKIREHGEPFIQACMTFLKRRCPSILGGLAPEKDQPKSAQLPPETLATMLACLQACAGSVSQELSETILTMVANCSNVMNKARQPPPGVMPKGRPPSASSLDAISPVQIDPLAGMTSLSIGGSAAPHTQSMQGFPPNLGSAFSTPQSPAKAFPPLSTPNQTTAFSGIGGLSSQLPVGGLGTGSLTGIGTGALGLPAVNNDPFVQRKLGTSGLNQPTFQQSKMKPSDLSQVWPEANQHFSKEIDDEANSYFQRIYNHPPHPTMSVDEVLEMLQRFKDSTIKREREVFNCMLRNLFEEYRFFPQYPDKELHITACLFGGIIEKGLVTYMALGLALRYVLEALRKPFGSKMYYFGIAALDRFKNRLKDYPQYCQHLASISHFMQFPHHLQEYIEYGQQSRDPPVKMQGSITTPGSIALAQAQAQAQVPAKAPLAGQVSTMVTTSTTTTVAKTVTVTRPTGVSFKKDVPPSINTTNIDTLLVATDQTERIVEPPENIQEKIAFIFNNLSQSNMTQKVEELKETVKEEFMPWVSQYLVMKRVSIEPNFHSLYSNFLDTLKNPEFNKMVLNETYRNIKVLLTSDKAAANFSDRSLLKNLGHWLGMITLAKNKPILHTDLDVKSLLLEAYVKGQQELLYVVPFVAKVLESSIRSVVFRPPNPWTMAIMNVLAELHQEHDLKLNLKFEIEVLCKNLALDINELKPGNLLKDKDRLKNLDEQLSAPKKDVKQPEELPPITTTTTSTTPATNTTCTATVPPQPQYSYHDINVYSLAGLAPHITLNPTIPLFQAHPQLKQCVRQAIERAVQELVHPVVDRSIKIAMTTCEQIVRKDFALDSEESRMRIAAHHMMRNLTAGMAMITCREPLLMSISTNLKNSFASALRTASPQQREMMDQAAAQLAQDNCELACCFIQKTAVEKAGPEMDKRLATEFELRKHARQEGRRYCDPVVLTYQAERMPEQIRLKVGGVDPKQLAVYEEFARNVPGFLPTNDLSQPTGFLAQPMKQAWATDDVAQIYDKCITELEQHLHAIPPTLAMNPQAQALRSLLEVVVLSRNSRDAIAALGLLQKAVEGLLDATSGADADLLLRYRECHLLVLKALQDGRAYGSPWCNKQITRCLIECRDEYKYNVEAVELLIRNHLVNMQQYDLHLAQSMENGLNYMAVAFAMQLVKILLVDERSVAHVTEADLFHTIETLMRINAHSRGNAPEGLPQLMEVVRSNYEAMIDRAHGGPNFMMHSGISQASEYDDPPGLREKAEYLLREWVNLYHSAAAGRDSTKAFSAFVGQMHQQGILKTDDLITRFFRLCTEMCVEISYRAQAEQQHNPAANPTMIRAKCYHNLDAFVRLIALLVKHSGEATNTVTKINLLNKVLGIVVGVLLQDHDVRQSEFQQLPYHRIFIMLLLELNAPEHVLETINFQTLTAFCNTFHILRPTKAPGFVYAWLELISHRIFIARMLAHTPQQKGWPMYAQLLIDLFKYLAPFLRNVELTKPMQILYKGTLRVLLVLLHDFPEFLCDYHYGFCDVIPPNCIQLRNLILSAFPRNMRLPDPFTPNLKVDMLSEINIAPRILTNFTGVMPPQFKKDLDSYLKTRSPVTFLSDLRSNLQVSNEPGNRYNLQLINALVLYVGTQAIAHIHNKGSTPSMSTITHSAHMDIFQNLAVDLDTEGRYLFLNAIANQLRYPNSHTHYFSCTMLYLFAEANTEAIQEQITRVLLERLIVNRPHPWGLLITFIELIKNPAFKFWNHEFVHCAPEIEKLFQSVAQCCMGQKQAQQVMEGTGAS
Chain of UniProt P51790 (P51790 whole entry, looked up): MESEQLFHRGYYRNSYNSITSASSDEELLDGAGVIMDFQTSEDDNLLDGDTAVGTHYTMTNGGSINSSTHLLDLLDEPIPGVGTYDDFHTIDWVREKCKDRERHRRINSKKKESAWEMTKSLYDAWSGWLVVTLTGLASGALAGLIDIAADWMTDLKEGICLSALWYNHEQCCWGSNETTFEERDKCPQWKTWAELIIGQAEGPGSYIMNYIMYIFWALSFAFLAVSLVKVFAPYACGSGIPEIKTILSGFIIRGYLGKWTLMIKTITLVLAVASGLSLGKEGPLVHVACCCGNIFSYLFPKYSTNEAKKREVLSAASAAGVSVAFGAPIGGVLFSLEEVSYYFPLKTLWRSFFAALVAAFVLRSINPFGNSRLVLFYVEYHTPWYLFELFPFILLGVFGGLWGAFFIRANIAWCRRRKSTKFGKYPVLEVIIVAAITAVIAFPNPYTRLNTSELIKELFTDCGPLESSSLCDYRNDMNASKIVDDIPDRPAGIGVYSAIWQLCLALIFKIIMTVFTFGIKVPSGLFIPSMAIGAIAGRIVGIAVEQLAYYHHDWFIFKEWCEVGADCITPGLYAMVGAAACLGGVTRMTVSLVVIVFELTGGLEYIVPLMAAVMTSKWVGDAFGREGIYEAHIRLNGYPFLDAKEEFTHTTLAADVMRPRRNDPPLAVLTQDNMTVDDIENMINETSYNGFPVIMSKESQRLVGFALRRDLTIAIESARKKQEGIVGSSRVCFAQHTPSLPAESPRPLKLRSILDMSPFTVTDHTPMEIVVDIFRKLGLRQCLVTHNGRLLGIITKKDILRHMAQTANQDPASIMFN
Chain of UniProt O75122 (O75122 whole entry, looked up): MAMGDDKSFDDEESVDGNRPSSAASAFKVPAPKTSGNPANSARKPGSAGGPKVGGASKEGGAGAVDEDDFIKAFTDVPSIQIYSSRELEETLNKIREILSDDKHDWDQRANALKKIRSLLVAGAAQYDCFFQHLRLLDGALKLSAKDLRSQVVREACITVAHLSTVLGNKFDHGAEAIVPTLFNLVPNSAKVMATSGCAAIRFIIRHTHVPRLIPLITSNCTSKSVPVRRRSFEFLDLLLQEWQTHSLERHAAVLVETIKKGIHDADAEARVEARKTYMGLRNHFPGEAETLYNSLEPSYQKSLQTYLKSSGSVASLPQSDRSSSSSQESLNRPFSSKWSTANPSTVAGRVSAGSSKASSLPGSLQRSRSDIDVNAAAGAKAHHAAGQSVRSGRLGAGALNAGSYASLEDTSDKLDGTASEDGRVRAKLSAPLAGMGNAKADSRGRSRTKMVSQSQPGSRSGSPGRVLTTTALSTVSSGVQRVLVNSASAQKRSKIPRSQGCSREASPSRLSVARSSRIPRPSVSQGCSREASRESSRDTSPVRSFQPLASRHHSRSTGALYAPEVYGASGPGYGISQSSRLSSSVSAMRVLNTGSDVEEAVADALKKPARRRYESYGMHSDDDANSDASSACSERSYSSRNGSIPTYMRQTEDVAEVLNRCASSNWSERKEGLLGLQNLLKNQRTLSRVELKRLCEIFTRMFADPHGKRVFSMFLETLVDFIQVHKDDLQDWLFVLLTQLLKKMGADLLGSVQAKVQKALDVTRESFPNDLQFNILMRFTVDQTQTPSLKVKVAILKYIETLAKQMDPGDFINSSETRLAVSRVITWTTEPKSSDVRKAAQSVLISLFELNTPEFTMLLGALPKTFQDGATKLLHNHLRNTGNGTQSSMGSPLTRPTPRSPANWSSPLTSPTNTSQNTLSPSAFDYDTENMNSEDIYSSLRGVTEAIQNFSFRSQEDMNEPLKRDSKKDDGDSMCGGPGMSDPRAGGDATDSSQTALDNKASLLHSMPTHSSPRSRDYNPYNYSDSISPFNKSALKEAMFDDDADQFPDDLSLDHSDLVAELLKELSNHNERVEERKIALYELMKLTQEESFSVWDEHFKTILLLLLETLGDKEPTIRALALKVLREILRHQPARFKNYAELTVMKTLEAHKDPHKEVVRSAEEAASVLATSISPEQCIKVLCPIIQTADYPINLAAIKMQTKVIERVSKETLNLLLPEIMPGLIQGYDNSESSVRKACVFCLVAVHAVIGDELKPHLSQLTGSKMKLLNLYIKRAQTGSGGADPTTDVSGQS
Chain of UniProt O15182 (O15182 whole entry, looked up): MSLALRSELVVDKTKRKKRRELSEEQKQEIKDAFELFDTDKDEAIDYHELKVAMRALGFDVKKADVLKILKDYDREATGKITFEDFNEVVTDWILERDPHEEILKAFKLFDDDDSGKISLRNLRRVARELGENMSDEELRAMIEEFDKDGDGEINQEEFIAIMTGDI
Chain of UniProt Q9NRR8 (Q9NRR8 whole entry, looked up): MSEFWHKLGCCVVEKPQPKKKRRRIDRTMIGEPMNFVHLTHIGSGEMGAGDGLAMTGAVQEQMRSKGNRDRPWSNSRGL
Chain of UniProt P14854 (P14854 whole entry, looked up): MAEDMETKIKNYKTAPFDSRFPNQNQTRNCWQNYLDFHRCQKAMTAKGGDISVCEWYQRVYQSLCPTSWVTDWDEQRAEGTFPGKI

Target	log2 fold change
CERS2 (UniProt Q96G23)	0.048
CDKN2AIP (UniProt Q9NXV6)	-0.014
CNOT1 (UniProt A5YKK6)	-0.021
CHP1 (UniProt Q99653)	-0.015
CLN3 (UniProt Q13286)	0.087
CHST11 (UniProt Q9NPF2)	-0.139
CDC42BPB (UniProt Q9Y5S2)	-0.004
CLASP2 isoform 3 (UniProt O75122)	-0.014
CETN3 (UniProt O15182)	-0.014
CLN8 (UniProt Q9UBY8)	-0.057
CAMK2G isoform 6 (UniProt Q13555)	-0.021
CLCN3 (UniProt P51790)	0.056
COX6B1 (UniProt P14854)	-0.054
CRK (UniProt P46108)	-0.01
CD63 (UniProt P08962)	0.035
CDC42SE1 (UniProt Q9NRR8)	-0.007
CPSF3 (UniProt Q9UKF6)	0.009
CAMKK2 (UniProt Q96RR4)	0.149
C16orf58 (UniProt Q96GQ5)	0.013
